# Assay results: article PMC12280212
# Columns and labels:
# Actin, cytoplasmic 1 = Actin, cytoplasmic 1 (UniProt P60709); assay: cross-linking mass spectrometry
# Histone H2B type 1-N = Histone H2B type 1-N (UniProt Q99877); assay: cross-linking mass spectrometry
# Alpha-enolase = Alpha-enolase (UniProt P06733); assay: cross-linking mass spectrometry
# [1] = molecular target: Heat shock cognate 71 kDa protein (UniProt P11142); assay: cross-linking mass spectrometry
# [2] = molecular target: Heterogeneous nuclear ribonucleoprotein U (UniProt Q00839); assay: cross-linking mass spectrometry
# Heterogeneous nuclear ribonucleoprotein U, sequence (Q00839 whole entry): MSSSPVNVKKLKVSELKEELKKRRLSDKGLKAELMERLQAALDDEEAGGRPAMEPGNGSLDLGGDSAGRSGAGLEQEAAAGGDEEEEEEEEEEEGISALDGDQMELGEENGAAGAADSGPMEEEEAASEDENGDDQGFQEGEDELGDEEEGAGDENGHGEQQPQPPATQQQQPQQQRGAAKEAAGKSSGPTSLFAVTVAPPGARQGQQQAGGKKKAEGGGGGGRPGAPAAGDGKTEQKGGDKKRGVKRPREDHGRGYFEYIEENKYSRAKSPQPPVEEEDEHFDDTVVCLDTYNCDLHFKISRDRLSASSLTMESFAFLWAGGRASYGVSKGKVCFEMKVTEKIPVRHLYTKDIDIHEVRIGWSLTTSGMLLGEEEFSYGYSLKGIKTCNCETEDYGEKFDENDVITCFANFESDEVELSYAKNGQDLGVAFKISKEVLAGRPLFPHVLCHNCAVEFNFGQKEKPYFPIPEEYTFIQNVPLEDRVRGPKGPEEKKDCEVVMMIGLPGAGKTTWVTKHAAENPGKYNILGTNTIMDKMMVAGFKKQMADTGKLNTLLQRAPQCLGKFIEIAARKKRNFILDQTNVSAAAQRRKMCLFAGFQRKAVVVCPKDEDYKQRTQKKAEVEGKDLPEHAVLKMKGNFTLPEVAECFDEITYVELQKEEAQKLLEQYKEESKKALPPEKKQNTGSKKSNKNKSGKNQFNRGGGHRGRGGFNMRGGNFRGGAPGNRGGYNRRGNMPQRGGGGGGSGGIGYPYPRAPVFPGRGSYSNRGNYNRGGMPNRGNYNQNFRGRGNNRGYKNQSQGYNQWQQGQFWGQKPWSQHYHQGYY
# [3] = molecular target: Protein disulfide-isomerase A6 (UniProt Q15084); assay: cross-link between two proteins; cross-linking mass spectrometry
# Protein disulfide-isomerase A6, sequence (Q15084 whole entry): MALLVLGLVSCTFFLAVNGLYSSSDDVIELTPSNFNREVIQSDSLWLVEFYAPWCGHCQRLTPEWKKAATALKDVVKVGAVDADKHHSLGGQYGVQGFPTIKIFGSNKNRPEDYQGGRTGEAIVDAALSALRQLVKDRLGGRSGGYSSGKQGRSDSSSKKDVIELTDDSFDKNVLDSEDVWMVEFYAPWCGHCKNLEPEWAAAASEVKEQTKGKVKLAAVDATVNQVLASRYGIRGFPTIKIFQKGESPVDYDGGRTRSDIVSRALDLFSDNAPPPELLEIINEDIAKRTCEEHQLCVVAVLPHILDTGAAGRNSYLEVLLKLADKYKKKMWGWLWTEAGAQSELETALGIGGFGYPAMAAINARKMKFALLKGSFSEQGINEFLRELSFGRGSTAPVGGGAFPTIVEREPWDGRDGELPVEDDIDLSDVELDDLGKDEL
# [4] = molecular target: Voltage-gated monoatomic cation channel TMEM109 (UniProt Q9BVC6); assay: as above
# Voltage-gated monoatomic cation channel TMEM109, sequence (Q9BVC6 whole entry): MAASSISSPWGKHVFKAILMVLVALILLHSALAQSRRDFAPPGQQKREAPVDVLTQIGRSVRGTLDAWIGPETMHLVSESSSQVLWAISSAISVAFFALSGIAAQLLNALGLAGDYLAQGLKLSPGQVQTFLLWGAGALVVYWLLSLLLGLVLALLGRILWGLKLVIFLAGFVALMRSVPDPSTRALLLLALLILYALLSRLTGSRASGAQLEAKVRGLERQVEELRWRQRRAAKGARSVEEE
# CD44 antigen = CD44 antigen (UniProt P16070); assay: cross-link between two proteins; affinity purification or IP with mass spectrometry; cross-linking mass spectrometry
# Protein disulfide-isomerase, P07237, sequence (P07237 whole entry): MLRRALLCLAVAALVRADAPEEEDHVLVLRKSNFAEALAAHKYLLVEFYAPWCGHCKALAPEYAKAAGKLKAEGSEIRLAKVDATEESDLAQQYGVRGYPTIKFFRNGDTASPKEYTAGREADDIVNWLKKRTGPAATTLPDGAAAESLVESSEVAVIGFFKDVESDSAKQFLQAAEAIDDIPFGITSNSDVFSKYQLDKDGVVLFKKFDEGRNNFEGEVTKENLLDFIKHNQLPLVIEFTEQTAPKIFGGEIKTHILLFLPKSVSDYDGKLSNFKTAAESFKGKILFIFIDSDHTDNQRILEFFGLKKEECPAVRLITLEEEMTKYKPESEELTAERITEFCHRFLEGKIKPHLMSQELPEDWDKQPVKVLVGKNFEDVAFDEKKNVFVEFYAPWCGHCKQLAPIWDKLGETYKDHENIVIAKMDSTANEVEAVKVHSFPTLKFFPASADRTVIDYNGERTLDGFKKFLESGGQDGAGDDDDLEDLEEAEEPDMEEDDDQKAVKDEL
# Glyceraldehyde-3-phosphate dehydrogenase, P04406, sequence (P04406 whole entry): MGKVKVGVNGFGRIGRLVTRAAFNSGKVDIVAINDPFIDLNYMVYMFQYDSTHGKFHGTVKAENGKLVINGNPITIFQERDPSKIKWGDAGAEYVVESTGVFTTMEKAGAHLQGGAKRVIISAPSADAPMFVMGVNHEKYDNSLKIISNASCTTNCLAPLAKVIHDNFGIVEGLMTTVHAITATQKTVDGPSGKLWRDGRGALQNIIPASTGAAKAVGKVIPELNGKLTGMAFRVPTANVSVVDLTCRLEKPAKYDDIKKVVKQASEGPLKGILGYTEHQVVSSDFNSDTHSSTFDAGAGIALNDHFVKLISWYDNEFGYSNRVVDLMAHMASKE
# Alpha-enolase, sequence (P06733 whole entry): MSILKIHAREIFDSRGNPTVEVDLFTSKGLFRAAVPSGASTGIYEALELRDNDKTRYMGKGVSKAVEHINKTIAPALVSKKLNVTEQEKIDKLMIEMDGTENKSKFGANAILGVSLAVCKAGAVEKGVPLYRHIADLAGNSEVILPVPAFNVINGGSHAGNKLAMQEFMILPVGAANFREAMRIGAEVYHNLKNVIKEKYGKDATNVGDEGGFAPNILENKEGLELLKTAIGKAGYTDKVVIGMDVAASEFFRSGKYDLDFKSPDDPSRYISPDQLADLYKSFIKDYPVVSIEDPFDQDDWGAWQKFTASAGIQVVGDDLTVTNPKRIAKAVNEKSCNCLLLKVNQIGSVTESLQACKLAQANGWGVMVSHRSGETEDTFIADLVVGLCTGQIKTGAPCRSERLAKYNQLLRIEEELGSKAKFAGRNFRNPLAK
substance,measurement,setting,value
"High mobility group protein B1, P09429",listed as a hit,"Actin, cytoplasmic 1",yes
same,listed as a hit,Histone H2B type 1-N,yes
"Glyceraldehyde-3-phosphate dehydrogenase, P04406",listed as a hit,Alpha-enolase,yes
"Tubulin beta chain, P07437",listed as a hit,[1],yes
"Heterogeneous nuclear ribonucleoprotein A1, P09651",listed as a hit,[2],yes
"Protein disulfide-isomerase, P07237",listed as a hit,[3],yes
"Transmembrane protein 43, Q9BTV4",listed as a hit,[4],yes
"Annexin A6, P08133",listed as a hit,CD44 antigen,yes
